Counter-ions that a name gives are not always drawn. ± gives the standard deviation of the averaged measurements.
Tested on: A549
Assay: relative viability (normalised to negative control = 1, bortezomib = 0) (fraction); higher = less cytotoxic
Details: inflammatory serum-free RHB-A with cytokines + LPS, 5 d + 24 h CellTiter-Blue
[1] = compound 30 nM, GSK126 pretreatment: 5 uM GSK126
[2] = compound 30 nM, GSK126 pretreatment: none (vehicle)
[3] = compound 300 nM, GSK126 pretreatment: 5 uM GSK126
[4] = compound 300 nM, GSK126 pretreatment: none (vehicle)

SMILES	relative viability [1]	relative viability [2]	relative viability [3]	relative viability [4]
Cn1cnc(-c2cc3nccc(Oc4ccc(NC(=S)NC(=O)Cc5ccccc5)cc4F)c3s2)c1	0.819 ± 0.071	0.832 ± 0.051	0.838 ± 0.093	0.945 ± 0.065
CNC(=O)Nc1ccc(-c2nc(N3CC4CCC(C3)O4)c3cnn(C4CCC5(CC4)OCCO5)c3n2)cc1	0.424 ± 0.074	0.432 ± 0.012	0.226 ± 0.011	0.237 ± 0.035
CCN(CC)CCCC(C)Nc1c2ccc(Cl)cc2nc2ccc(OC)cc12 (stereo not drawn)	0.836 ± 0.066	0.847 ± 0.051	1.02 ± 0.091	1.02 ± 0.11
O=C1c2c(O)ccc(O)c2C(=O)c2c(NCCNCCO)ccc(NCCNCCO)c21 [Mitoxantrone; Mitoxantrone dihydrochloride]	0.483 ± 0.02	0.376 ± 0.022	0.148 ± 0.013	0.137 ± 0.008
COc1cc(Nc2ncc(F)c(Nc3ccc4c(n3)N(COP(=O)(O)O)C(=O)C(C)(C)O4)n2)cc(OC)c1OC	0.929 ± 0.03	0.888 ± 0.056	0.952 ± 0.013	0.983 ± 0.067
N#Cc1ccc(C(c2ccc(C#N)cc2)n2cncn2)cc1 [Letrozole]	0.756 ± 0.011	0.7993 ± 0.0055	0.832 ± 0.063	0.932 ± 0.037
COc1cc2ncnc(Nc3ccc(F)c(Cl)c3)c2cc1OCCCN1CCOCC1 [Gefitinib(Iressa); Gefitinib]	0.922 ± 0.11	0.873 ± 0.084	0.488 ± 0.11	0.472 ± 0.045
O=C(Nc1ccc(OC(F)(F)F)cc1)c1sccc1NCc1ccnc2ccccc12	1.07 ± 0.025	1.05 ± 0.035	1.15 ± 0.16	1.2 ± 0.036
CCCS(=O)(=O)Nc1ccc(F)c(C(=O)c2c[nH]c3ncc(-c4ccc(Cl)cc4)cc23)c1F [vemurafenib]	0.86 ± 0.082	0.848 ± 0.071	1 ± 0.051	1.02 ± 0.061
Cc1cnc(Nc2ccc(N3CCN(C)CC3)cc2)nc1Nc1cccc(S(=O)(=O)NC(C)(C)C)c1	1.22 ± 0.15	1.2 ± 0.08	1.2 ± 0.023	1.27 ± 0.053
Oc1ccc(-c2nc(-c3ccc(F)cc3)c(-c3ccncc3)[nH]2)cc1	1.08 ± 0.13	0.954 ± 0.13	1.36 ± 0.066	1.17 ± 0.19
Cc1cc(Nc2nc(N[C@@H](C)c3ccc(F)cc3)c(C#N)cc2F)n[nH]1	1.23 ± 0.055	1.16 ± 0.11	0.269 ± 0.021	0.309 ± 0.027
